Of roughly 8,800 targets only a part is listed; those with a hit were picked by preference. About 0.5% of all pairs of compound and target were hits. Values without a mark were called inactive.
Assays:
Assay in all cases: log2 fold change, soluble protein after heating vs DMSO (PISA); higher = thermal stabilisation; K562 lysate, 10 uM; active = over 0.2 and 3.5 SD of the protein, either way, in both replicates (recomputed)
alvocidib = compound: CN1CC[C@H](c2c(O)cc(O)c3c(=O)cc(-c4ccccc4Cl)oc23)[C@H](O)C1 [alvocidib]
Outline: (§1)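 K562 pellets were dounce-homogenised in PBS pH 7.4 containing 1 mM MgCl2, and the crude extract, at 1 mg/mL protein, was exposed to 10 μM compound for 30 min. Aliquots were heated for 3 min across 48°C-58°C, pooled, brought to 0.5% NP-40 at 4°C and spun at 21,000xg for 90 min, with the supernatant taken as soluble protein. TMTpro 16plex LC-MS/MS with equalised channel sums quantified that protein. Values are log-two fold changes in thermal stability relative to solvent controls, taken from duplicates.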

Tubastatin A = compound: CN1CCc2c(c3ccccc3n2Cc2ccc(C(=O)NO)cc2)C1 [Tubastatin A]
Outline: as §1

[1] = compound: CNC(=O)C1=CC=CC=C1NC2=NC(=NC=C2Cl)NC3=C(C=C(C=C3)N4CCOCC4)OC
Outline: as §1

defactinib = compound: CNC(=O)c1ccc(Nc2ncc(C(F)(F)F)c(NCc3nccnc3N(C)S(C)(=O)=O)n2)cc1 [defactinib]
Outline: as §1

[2] = compound: CNc1nc(-c2ccc3c(N)n[nH]c3c2)cc(N2C[C@@H](C(=O)NC3CCCCC3)CC[C@H]2C)n1
Outline: as §1

encorafenib = compound: COC(=O)N[C@@H](C)CNc1nccc(-c2cn(C(C)C)nc2-c2cc(Cl)cc(NS(C)(=O)=O)c2F)n1 [encorafenib]
Outline: as §1

[3] = compound: COC(=O)[C@H](CCSC)NC(=O)C1=C(C=C(C=C1)NC[C@H](CS)N)C2=CC=CC=C2
Outline: as §1

alisertib = compound: COc1cc(Nc2ncc3c(n2)-c2ccc(Cl)cc2C(c2c(F)cccc2OC)=NC3)ccc1C(=O)O [alisertib]
Outline: as §1

[4] = compound: COc1cc2nc(-c3cc(F)ccc3O)nc(N[C@@H]3CNC[C@H]3C(C)(C)O)c2cc1OC
Outline: as §1

gefitinib = compound: COc1cc2ncnc(Nc3ccc(F)c(Cl)c3)c2cc1OCCCN1CCOCC1 [gefitinib]
Outline: as §1

UniProt P55263, sequence (P55263 whole entry, looked up): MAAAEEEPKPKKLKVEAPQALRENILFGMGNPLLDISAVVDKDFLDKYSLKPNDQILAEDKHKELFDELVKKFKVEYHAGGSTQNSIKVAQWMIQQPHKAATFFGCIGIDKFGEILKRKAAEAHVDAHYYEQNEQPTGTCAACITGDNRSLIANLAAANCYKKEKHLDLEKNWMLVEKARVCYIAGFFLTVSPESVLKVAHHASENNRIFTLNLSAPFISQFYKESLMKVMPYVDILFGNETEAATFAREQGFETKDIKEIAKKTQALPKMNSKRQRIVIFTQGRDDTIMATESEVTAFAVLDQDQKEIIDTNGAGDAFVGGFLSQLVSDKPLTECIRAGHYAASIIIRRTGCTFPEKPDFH
UniProt Q9BQI0, sequence (Q9BQI0 whole entry, looked up): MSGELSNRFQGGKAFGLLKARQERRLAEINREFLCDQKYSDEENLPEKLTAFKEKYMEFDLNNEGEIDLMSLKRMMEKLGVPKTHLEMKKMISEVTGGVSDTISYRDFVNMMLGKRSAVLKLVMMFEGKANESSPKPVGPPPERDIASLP
UniProt Q3SXY8, sequence (Q3SXY8 whole entry, looked up): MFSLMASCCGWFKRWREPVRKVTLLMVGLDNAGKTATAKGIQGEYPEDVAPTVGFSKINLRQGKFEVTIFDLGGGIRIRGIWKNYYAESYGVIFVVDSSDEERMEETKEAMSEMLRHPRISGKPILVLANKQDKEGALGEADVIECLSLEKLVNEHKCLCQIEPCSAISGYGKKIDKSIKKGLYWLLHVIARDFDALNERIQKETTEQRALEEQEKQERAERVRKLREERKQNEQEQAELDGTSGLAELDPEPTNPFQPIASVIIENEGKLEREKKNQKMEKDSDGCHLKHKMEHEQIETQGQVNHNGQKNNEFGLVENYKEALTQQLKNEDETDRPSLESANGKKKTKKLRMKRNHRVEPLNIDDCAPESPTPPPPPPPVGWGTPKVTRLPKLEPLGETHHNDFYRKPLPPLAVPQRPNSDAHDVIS
UniProt P04083, sequence (P04083 whole entry, looked up): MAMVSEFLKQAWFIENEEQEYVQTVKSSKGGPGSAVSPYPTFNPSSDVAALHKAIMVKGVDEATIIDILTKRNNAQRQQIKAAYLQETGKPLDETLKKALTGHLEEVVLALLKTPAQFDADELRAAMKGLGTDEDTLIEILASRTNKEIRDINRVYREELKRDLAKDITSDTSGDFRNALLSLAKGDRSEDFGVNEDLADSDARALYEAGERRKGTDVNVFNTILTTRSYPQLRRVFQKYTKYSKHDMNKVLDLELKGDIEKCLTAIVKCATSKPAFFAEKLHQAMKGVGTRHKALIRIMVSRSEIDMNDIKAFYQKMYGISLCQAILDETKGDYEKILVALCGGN
UniProt Q9BTT0, sequence (Q9BTT0 whole entry, looked up): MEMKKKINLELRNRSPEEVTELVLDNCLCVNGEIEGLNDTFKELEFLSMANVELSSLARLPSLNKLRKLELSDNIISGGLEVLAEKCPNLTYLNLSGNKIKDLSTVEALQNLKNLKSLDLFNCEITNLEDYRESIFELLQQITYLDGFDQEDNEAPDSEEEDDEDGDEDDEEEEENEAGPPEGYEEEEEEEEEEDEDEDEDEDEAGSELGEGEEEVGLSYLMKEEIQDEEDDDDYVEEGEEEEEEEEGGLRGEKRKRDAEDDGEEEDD
UniProt P08243, sequence (P08243 whole entry, looked up): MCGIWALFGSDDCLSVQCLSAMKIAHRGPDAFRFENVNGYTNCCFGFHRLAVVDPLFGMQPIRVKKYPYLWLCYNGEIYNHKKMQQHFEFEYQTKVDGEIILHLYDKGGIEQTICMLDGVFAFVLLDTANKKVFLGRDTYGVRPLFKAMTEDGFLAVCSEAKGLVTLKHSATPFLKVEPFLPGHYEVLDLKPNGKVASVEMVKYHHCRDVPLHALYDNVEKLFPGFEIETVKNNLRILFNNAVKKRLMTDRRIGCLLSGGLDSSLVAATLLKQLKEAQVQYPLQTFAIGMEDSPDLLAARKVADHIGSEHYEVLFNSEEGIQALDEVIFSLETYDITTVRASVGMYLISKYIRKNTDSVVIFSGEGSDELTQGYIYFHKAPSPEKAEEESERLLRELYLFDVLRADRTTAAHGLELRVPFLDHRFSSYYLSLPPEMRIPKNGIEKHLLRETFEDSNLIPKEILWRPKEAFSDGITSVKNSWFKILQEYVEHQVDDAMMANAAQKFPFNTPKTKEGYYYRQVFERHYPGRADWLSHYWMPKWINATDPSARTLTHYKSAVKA
UniProt P55265, sequence (P55265 whole entry, looked up): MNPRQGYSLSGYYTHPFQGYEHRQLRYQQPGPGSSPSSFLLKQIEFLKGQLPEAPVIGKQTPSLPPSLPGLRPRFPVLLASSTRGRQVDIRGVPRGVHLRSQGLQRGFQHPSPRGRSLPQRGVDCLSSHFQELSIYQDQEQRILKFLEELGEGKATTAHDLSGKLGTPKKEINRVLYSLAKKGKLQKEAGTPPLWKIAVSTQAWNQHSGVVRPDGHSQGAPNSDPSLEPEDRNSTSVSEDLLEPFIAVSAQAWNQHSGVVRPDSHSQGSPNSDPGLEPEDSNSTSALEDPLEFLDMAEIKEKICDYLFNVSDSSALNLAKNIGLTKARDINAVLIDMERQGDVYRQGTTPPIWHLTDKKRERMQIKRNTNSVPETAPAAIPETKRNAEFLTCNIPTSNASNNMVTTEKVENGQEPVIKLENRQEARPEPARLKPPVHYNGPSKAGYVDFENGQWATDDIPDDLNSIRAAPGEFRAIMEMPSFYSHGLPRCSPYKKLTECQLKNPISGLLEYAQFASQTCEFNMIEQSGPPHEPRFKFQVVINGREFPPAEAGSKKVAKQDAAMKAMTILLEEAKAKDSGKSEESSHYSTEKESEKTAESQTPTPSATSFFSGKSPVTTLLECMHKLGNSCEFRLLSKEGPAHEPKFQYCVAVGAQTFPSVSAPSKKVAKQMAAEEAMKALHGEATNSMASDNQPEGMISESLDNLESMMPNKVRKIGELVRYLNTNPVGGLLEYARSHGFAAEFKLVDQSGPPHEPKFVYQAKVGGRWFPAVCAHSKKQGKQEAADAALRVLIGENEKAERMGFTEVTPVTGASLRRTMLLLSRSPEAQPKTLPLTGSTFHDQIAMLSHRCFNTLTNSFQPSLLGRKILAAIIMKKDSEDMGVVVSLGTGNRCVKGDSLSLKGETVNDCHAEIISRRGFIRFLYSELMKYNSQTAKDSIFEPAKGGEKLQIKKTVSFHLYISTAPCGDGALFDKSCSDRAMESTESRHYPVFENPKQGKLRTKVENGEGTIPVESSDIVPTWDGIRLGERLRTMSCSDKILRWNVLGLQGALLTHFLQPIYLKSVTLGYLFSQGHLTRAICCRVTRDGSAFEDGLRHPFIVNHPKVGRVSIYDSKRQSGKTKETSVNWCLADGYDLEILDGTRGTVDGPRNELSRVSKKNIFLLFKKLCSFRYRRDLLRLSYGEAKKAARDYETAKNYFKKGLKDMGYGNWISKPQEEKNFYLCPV
UniProt Q16186, sequence (Q16186 whole entry, looked up): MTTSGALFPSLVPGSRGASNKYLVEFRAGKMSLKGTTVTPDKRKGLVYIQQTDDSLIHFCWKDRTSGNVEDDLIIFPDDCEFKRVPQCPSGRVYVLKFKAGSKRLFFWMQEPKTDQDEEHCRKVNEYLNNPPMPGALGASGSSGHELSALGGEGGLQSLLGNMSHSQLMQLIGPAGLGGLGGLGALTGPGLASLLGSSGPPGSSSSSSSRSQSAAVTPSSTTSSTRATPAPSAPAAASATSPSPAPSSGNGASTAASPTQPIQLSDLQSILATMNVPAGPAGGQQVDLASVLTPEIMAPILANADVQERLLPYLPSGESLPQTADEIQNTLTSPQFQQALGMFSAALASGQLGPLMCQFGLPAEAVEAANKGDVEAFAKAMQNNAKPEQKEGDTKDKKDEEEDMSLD
UniProt Q12904, sequence (Q12904 whole entry, looked up): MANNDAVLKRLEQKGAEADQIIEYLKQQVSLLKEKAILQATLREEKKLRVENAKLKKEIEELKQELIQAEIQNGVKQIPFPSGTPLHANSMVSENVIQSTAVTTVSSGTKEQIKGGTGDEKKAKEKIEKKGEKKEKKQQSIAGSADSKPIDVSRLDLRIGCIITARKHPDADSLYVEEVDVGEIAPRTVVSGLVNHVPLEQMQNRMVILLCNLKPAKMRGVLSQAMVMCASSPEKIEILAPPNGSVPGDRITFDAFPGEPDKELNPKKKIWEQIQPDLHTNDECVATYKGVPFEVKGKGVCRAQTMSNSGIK
UniProt Q96BM9, sequence (Q96BM9 whole entry, looked up): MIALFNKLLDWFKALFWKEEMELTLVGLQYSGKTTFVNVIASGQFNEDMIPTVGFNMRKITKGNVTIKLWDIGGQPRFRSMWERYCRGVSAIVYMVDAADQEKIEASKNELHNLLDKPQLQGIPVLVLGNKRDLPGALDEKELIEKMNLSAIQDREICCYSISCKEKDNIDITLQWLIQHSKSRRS
UniProt P08758, sequence (P08758 whole entry, looked up): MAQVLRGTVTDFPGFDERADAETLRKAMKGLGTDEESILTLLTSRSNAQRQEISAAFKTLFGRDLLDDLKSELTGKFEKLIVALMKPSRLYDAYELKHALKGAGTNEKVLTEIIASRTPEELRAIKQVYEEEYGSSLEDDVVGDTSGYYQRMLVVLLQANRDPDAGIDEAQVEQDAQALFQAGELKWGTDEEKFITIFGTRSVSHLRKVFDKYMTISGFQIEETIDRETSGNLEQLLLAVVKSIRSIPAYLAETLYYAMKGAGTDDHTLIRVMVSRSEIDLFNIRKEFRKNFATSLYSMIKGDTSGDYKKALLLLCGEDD
UniProt Q13155, sequence (Q13155 whole entry, looked up): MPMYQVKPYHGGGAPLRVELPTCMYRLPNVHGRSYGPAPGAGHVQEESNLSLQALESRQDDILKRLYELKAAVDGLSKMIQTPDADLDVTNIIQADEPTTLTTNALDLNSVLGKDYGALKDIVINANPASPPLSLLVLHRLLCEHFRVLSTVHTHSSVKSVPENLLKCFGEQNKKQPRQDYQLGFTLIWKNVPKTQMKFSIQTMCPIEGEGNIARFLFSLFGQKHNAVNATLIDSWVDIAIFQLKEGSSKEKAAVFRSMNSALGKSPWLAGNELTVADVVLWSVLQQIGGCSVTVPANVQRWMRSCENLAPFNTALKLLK

| Target | log2 fold change (alvocidib) | log2 fold change (Tubastatin A) | log2 fold change [1] | log2 fold change (defactinib) | log2 fold change [2] | log2 fold change (encorafenib) | log2 fold change [3] | log2 fold change (alisertib) | log2 fold change [4] | log2 fold change (gefitinib) |
| --- | --- | --- | --- | --- | --- | --- | --- | --- | --- | --- |
| ANXA1 (UniProt P04083) | -0.025 | -0.005 | -0.021 | -0.007 | -0.055 | -0.021 | 0.028 | 0.001 | 0.008 | -0.012 |
| ASNS (UniProt P08243) | 0.019 | -0.025 | -0.036 | 0.006 | 0.027 | -0.009 | -0.12 | 0.019 | 0.009 | 0.004 |
| ACACA isoform 4 (UniProt Q13085) | 0.016 | -0.115 | -0.011 | -0.008 | -0.02 | 0.032 | -0.16 | 0.014 | 0 | -0.004 |
| ADAR isoform 4 (UniProt P55265) | -0.004 | -0.167 | 0.012 | 0.054 | -0.001 | 0.052 | -0.041 | 0.045 | 0.013 | 0.02 |
| ACOX1 isoform 2 (UniProt Q15067) | -0.049 | 0.041 | 0.012 | 0.012 | 0.017 | -0.015 | -0.255 (active) | 0 | 0.01 | 0.018 |
| ARL8A (UniProt Q96BM9) | 0.082 | 0.043 | 0.06 | 0.019 | 0.204 | -0.048 | -0.03 | -0.186 | 0.027 | 0.013 |
| ABL2 (UniProt P42684) | 0.007 | -0.04 | 0.082 | 0.066 | -0.108 | 0.092 | -0.068 | -0.123 | -0.009 | -0.176 |
| AIMP1 isoform 2 (UniProt Q12904) | 0.056 | -0.118 | 0.01 | 0.018 | 0.028 | -0.005 | 0.11 | 0.004 | -0.009 | -0.029 |
| ADD1 isoform 3 (UniProt P35611) | 0.016 | 0.007 | -0.013 | 0.015 | 0.031 | 0.004 | -0.034 | 0.03 | 0.006 | -0.01 |
| ADK (UniProt P55263) | 0.246 | -0.025 | 0.178 | 0.026 | 0 | -0.048 | 0.068 | -0.063 | -0.015 | 0.158 |
| ADRM1 (UniProt Q16186) | 0.009 | -0.064 | -0.027 | 0.003 | 0.011 | -0.033 | 0.118 | 0.032 | -0.001 | -0.009 |
| ANXA5 (UniProt P08758) | 0.04 | 0 | -0.023 | -0.002 | -0.067 | -0.016 | 0.049 | 0.052 | -0.009 | 0.049 |
| AIMP2 isoform 2 (UniProt Q13155) | – | -0.038 | – | – | – | – | – | – | 0.115 | – |
| AIF1L (UniProt Q9BQI0) | 0.083 | -0.009 | 0.073 | – | 0.164 | 0.06 | -0.401 (active) | 0.095 | 0.001 | 0.035 |
| AGGF1 (UniProt Q8N302) | -0.114 | -0.058 | 0.023 | -0.365 (active) | – | 0.126 | 0.008 | -0.015 | 0.145 | -0.008 |
| AP5B1 (UniProt Q2VPB7) | -0.091 | -0.149 | 0.099 | – | -0.092 | -0.017 | -0.011 | -0.008 | -0.059 | 0.05 |
| ABL1 isoform 2 (UniProt P00519) | – | -0.091 | 0.044 | -0.023 | -0.011 | 0.039 | 0.071 | 0.019 | -0.011 | – |
| ARL13B (UniProt Q3SXY8) | 0.182 | 0.018 | 0.165 | -0.025 | -0.102 | – | – | – | 0 | – |
| ABCA3 (UniProt Q99758) | 0.109 | 0.188 | -0.017 | -0.037 | 0.317 | -0.12 | 0.025 | – | -0.09 | – |
| ANP32E isoform 3 (UniProt Q9BTT0) | -0.27 | – | – | -0.141 | – | 0.036 | -0.015 | – | – | – |

Reference: the supplement of paper PMC10849652
